# This is a sample that favours compounds with a hit; in the whole collection about 0.97% have one here.
# NOD2 RIPK2 PPI – NOD2-RIPK2 protein interaction inhibition; CHO BLA complementation NOD2-RIPK2, CCF4 ratio; hit rate 0.38% among 360,000; inhibition, % at 4.98 µM; in the data active = inhibition above about 21%;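 note: 0% = vehicle only and 100% = reference blocker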
# Target sequence (O43353 whole entry, looked up): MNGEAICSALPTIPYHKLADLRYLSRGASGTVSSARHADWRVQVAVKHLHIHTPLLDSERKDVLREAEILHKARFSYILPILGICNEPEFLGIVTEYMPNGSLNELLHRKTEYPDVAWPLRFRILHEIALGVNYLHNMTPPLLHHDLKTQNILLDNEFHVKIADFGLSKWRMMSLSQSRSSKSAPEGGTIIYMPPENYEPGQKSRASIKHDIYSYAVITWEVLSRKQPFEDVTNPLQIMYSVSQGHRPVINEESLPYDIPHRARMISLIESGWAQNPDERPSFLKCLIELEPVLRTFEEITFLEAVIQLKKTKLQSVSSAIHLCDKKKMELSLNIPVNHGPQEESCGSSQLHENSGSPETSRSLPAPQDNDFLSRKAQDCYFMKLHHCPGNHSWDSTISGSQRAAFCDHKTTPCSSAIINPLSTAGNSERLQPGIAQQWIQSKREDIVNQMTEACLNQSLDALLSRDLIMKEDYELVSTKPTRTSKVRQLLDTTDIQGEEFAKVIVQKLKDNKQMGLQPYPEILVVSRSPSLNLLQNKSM
# TLR9-MyD88 inh – inhibitors of human TLR9-MyD88 binding. Q9NR96+Q99836. CHO BLA complementation TLR9-MyD88, CCF4 FRET ratio. inhibition, % at 4.98 µM. hit rate 0.21% among 340,000;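 active = inhibition above the mean over all tested compounds plus 3 SD, cut at about 21% in these data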;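 note: 0% = DMSO only wells and 100% = clavulanate BLA inhibitor control wells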
# B2AR ag – activates human beta-2 adrenergic receptor causing internalization; response, % (no concentration beside the values); hit rate 0.43% among 340,000; P07550; Am2.2-beta2AR cells, FAP receptor internalization, flow cytometry;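 active = response above a set limit, near 3 SD of response in nonfluorescent compounds, cut at about 42% in these data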
# A1 inh – inhibitors of the anti-apoptotic protein A1, read as caspase activation; MEF A1-2A-BIM cells, Caspase-Glo 3/7 luminescence, 3 h; percent of clofoctol response, vehicle zero; caspase activation, % (concentration not given with the values); hit rate 0.066% among 330,000; AID 2462;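 active = over half of replicate activation scores above 10%, or exactly half above 10 with the replicate mean above 10; inconclusive = replicate mean below 10 yet half the replicates above 10; inactive = over half of replicates below 10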
# NTR1 ag – activates human neurotensin receptor 1 | activation, % at 20 µM | P30989 | AID 493036 | hit rate 0.17% among 330,000 | NTR1-U2OS beta-arrestin-GFP spot imaging, agonist mode;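 active = activation at or above 40% of the spot to cytoplasm intensity ratio, with at least 20 cells analyzed; inconclusive = wells under 20 cells, flagged as cytotoxic or low count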;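 note: 0% = DMSO without peptide and 100% = 100 nM NTR1 peptide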
# TLR4 MyD88 comp – TLR4-MyD88 interaction inhibition in cells | inhibition, % at 8.4 µM | HeLa CL3-4 TLR4/MyD88 BLA complementation, FRET ratio | hit rate 0.18% among 200,000 | O00206+Q99836; in the data active = inhibition above about 25%;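 note: 0% = vehicle and 100% = reference inhibitor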
# * marks the source's active call; other numbers are inactive results; ? = inconclusive; · = not tested or not shown.
SMILES,NOD2 RIPK2 PPI,TLR9-MyD88 inh,B2AR ag,A1 inh,NTR1 ag,TLR4 MyD88 comp
COc1cccc(C2C=C(c3cccs3)Nc3ncnn32)c1OC (stereo not given),48*,45*,-7,0,0,3
COC(=O)C1=CN(Cc2ccc(OC)cc2)C=C(C(=O)OC)C1c1cccs1,-8,-7,-4,0,1,-10
COC(=O)c1cnc(Oc2ccc(NC(=O)NC(=O)c3c(F)cccc3Cl)cc2)cc1C(F)(F)F,-1,-9,2,1,8,·
CCCCOc1ccc(/C=C/C(=O)OCC(=O)N2CC(=O)Nc3ccccc32)cc1OCC,-9,5,44*,-1,7,0
O=C(Nc1ccc(Cl)cc1)c1nc[nH]c1C(=O)NCCCNC(=O)c1[nH]cnc1C(=O)Nc1ccc(Cl)cc1,·,·,·,13*,6,·
CCN1CCN(Cc2ccc(NC(=O)c3ccc(C)c(NC(=O)c4cncc(-c5cccs5)c4)c3)cc2C(F)(F)F)CC1,29*,7,13,·,·,·
COCCN(CCOC)c1nc(-c2ccc([N+](=O)[O-])cc2)nc2ccccc12,2,-16,9,1,10,·
C[C@@]12C(C[C@H](O)[C@@]34C[C@@H](CCC13)[C@@H](CO)C4=O)[C@](C)(C(=O)O)CC[C@@H]2O (stereo not given in full),-11,·,·,·,·,·
Cc1cc2n(n1)C(c1ccccc1)CC(c1ccc(Br)cc1)=N2 (stereo not given),22*,24*,-18,0,·,-10
COC(=O)c1c(C)oc2ccc(N(C(=O)Oc3ccccc3)S(=O)(=O)c3ccc(Cl)c([N+](=O)[O-])c3)cc12,5,-4,60*,0,13,10
N#Cc1cc(Oc2ccc3ccccc3c2)c(-n2nnc3ccccc32)cc1C#N,0,-2,48*,1,-1,7
CCN1C(=O)/C(=C/c2cccs2)SC1=Nc1ccc(OC)cc1,-2,-2,-1,0,9,0
Cc1cccc(N2CCN(S(=O)(=O)c3c(C)[nH]c(C)c3C(=O)N3CCCC3)CC2)c1C,5,0,5,1,-1,·
CN(C)C=NC(=O)c1[nH]c2ccc(Cl)cc2c1-c1ccccc1,-6,4,49*,1,38,·
C=C(C)Cn1c(CCCNC(=O)C(C)(C)C)nc2ccccc21,-7,-18,-6,0,0,10
Fc1ccc2[nH]c3c(N4CCN(c5ccccc5)CC4)ncnc3c2c1,5,4,17,1,41*,-2
Cc1cccc(Nc2nc(N)c([N+](=O)[O-])c(N3CC(C)OC(C)C3)n2)c1 (stereo not given),2,1,24,1,0,·
COc1ccc2o/c(=N\O)c(C(=O)Nc3ccccc3OC)cc2c1,2,-4,53*,-1,13,-1
CCOc1ccc(Nc2c3ccccc3nc3ccccc23)cc1,-9,3,52*,1,14,·
CC(=O)SC(C[N+](=O)[O-])c1cn(C(C)=O)c2ccccc12 (stereo not given),8,5,49*,0,13,21
COc1ccc(CCn2c(=O)[nH]c3cc(C(=O)NCCCN4CCOCC4)ccc3c2=O)cc1OC,-3,-6,-1,0,-1,·
C[C@H](NC(=O)c1[nH]cnc1C(=O)Nc1ccc(CNC(=O)OC(C)(C)C)cc1)C(=O)OCc1ccccc1,-8,-1,48*,-1,32,·
COc1cccc(CC(=O)Nc2ccc(S(=O)(=O)Nc3nccs3)cc2)c1,-3,7,3,-3,-1,·
CC12CC3CC(C)(C1)CC(C(=O)NCc1ccncc1)(C3)C2,-4,-12,-4,-1,1,·
COc1cccc(CNC(=O)C2CCN(S(=O)(=O)c3ccc(F)cc3)CC2)c1,-1,-4,5,·,·,5
Oc1ccc(CN2CCN(Cc3ccccc3)CC2)c2cccnc12,2,-3,9,0,2,7
COc1ccc2[nH]c(C)c(CCNC(=S)Nc3ccc(C)cc3)c2c1,4,5,5,1,-1,-3
CCOC(=O)CCCNS(=O)(=O)c1c(C)ccc2nsnc12,-1,12,3,6.6*,-1,-7
CCOC(=O)c1oc2ccccc2c1NC(=O)CN1CCN(C)CC1,4,-11,4,17*,-2,4
OCCNCC(O)Cn1c2ccccc2c2ccccc21 (stereo not given),-9,-4,-4,-1,1,-8

# Source: PubChem
